Experimental data from PubChem BioAssay AID977606 (Broad Institute, 2014).
About 430 (29%) of roughly 1,500 compounds were called active. The list is a sample of the results. Potency and affinity values are given separately. Values without a mark were called inactive. How the calls were made is not given here.

Test: insulin secretion activators without glucose, dose response, counter-screen for glucose-dependent insulin secretion activators, cell-based, INS-1E, Gaussia luciferase, luminescence, cherry-pick (AID 977606);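 further: 0% = median of neutral control wells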
Conditions: INS-1E Gaussia luciferase insulin secretion, no glucose, 100% = twice neutral-control luminescence; series mostly up to 35 µM; activation: at the top concentration

Row | SMILES | activation
1 | CCOC(=O)N1CCN(S(=O)(=O)N2CCCC(C(=O)NCc3cc(OC)ccc3OC)C2)CC1 (stereo unspecified) | 23.5%
2 | CCCNC(=O)C1(C)CCN(C(=O)c2cccc(C(F)(F)F)c2)C1 (stereo unspecified) | 12%
3 | COc1cc(C(F)(F)F)c(C(=O)NCc2cccc(Cl)c2)cn1 | -12.8%
4 | CCn1cc(S(=O)(=O)NCCc2ccc(OC)c(OC)c2)cn1 | 1.79%
5 | O=C(Nc1nnc(-c2ccc(Cl)cc2)o1)NC1CCCCC1 | 6.27%
6 | COc1cc2cnc(-c3ccsc3)cc2cc1OC | 3.85%
7 | CCOC(=O)C1CCCN(C(=O)c2cccnc2Oc2ccccc2)CC1 (stereo unspecified) | -3.81%
8 | CCOC(=O)c1ccc(S(=O)(=O)N2CCC(C(=O)Nc3nnc(C)o3)CC2)cc1 | 6.79%
9 | CCc1cccc(NC(=O)C2CCCN2S(=O)(=O)c2ccc3c(c2)n(C)c(=O)c(=O)n3C)c1 (stereo unspecified) | -8.87%
10 | Cc1cccc(C)c1OCCCn1ccnc1 | 9.39%
11 | CCSc1ncnc2sc3c(c12)CCC3 | 55.8%
12 | O=C1c2cccnc2C(Nc2cccc(F)c2)N1Cc1ccco1 (stereo unspecified) | 15.7%
13 | C[C@@H]1CN([C@H](C)CO)C(=O)CCCn2nncc2CO[C@H]1CN(C)C(=O)Nc1ccnc(N2CCOCC2)c1 | 7.66%
14 | CCOc1ccc(Nc2oc(-c3cccc(Cl)c3)nc2C#N)cc1 | -0.811%
15 | Cc1ccc(-c2nc(C#N)c(NCC3CCCO3)o2)cc1 (stereo unspecified) | -7.63%
16 | CN1CCN(C(=O)c2cccc(-c3cnc4cnc(-c5ccccc5Oc5ccccc5)cn34)c2)CC1 | 14.4%
17 | N#Cc1ccc(-c2ccc3c(c2)[C@@H]2[C@@H](CCN2C(=O)C2CCCC2)[C@@H](CO)N3)cc1 | -18.1%
18 | COc1ccccc1C(=O)N/N=C(\C)CC(=O)Nc1ccc2c(c1)OCCO2 | -2.67%
19 | COc1ccc(-n2c(=S)[nH]c3cc(C(=O)Nc4ccc(OC)c(OC)c4)ccc3c2=O)cc1 | 3.17%

Row | SMILES | activation
20 | C=CCc1ccccc1Oc1cc(OC)nc(N)n1 | -9.57%
21 | COc1ccccc1CNC(=O)CCNS(=O)(=O)c1ccc2[nH]c(=O)oc2c1 | -11.6%
22 | COc1ccc(-c2ccc(SCc3ccccn3)nn2)cc1OC | 1.81%
23 | CC1(C(=O)NCc2ccccc2)CN(S(C)(=O)=O)CC(=O)N1C1CC1 (stereo unspecified) | 32.6%
24 | CC(C)NC(=O)C1(C)CCN1Cc1cccc(C#N)c1 (stereo unspecified) | 2.56%
25 | Cc1ccccc1CN(C)Cc1cc(=O)oc2c(C)c(C)ccc12 | 25.7%
26 | C[C@H]1CN=C(N(C)C)N1CC1CCCC1 | -1.37%
27 | COc1ccccc1NS(=O)(=O)c1cccc(C(=O)N/N=C/c2c(C)nn(-c3ccccc3)c2N2CCCC2)c1 | -20.3%
28 | Cc1nn(-c2ccccc2)c(N2CCCC2)c1/C=N/O | -6.01%
29 | COc1ccc(S(=O)(=O)Nc2cccc(-c3ccc4nncn4n3)c2)cc1F | -4.18%
30 | COc1ccc2c(c1)CCc1cc(C(=O)O)sc1-2 | 0.793%
31 | CNC(=O)c1[nH]nc2c1CCc1cc(OC)ccc1-2 | 26.6%
32 | CCOc1ccc(C(C)=O)cc1COC(=O)CN1C(=O)NC2(CCCC2)C1=O | -3.42%
33 | COc1ccc2c(c1)[C@@]1(OCCC=C[C@H]1C)C(=O)N2CC1CC1 | 2.55%
34 | NC(=O)C1CCN(c2nc(-c3ccccc3)nc3ccccc23)CC1 | 21.8%
35 | CN(Cc1ccccc1)c1ncnc2[nH]ncc12 | -5.45%
36 | O=C(Nc1ccc(F)cc1)c1cccnc1Oc1ccccc1 | -4.69%
37 | c1ccc(-c2ccccc2OCCN2CCCCC2)cc1 | 15.9%
38 | N#Cc1sc2nc3c(c(-c4cccnc4)c2c1N)CCC3 | -3.17%

Row | SMILES | activation
39 | Cc1cccc(C)c1NC(=O)C1c2ccccc2OCC(=O)N1CCCN1CCOCC1 (stereo unspecified) | -8.75% [at 11 µM]
40 | Cc1ccc(CS(=O)Cc2ccc(C(=O)NCc3ccccc3)o2)cc1 (stereo unspecified) | 7.13%
41 | Cc1ccc(C(=O)n2nc(-c3cccnc3)nc2N)cc1 | -5.96%
42 | CC(=O)NCCc1nc2ccccc2n1CCOc1cccc(C)c1 | 5.03%
43 | COc1ccc(OCC(=O)NNC(=O)Cn2c(=O)cnc3ccccc32)cc1 | 6.08%
44 | CCCCCCn1c(-c2cccs2)n[nH]c1=S | 17.7%
45 | CCN1CCN(CC(=O)Nc2ccc(C(C)=O)cc2)CC1 | 28%
46 | COc1ccc(OC)c(-c2nnc3n2N=C(c2ccc(OC)c(OC)c2)CS3)c1 | 18.8%
47 | CC[C@@H]1CC2=C(C(=O)OC(C)(C)O2)[C@H](c2ccc(F)cc2)O1 | 2.8%
48 | C#Cc1cccc(-n2nnc(C(=O)OC)c2-c2ccccc2)c1 | -7.18%
49 | CCOC(=O)c1sc2nc(-c3ccccc3)ccc2c1N | 0.732%
50 | Cc1cc(-c2ccccc2)n2nc(N)nc2n1 | -12.7%
51 | CCCc1cc(=O)oc2cc(OCC(=O)NC3CCN(Cc4ccccc4)CC3)ccc12 | -7.23%
52 | CNC(=O)C1CC(=O)N(c2ccc(OCC(=O)Nc3ccccc3)cc2)C1 (stereo unspecified) | 5.56%
53 | Cc1ccc2c(c1)c(-c1ccccc1)nc1nncn12 | -6.19%
54 | CCC(CC)NC(=O)c1ccccc1Oc1ccccc1 | 9.88%
55 | COc1ccc(C2=Nn3c(nnc3-c3ccncc3)SC2)cc1OC | -11.7%
56 | C/C(Cl)=C\Cn1c(N2CCCC2)nc2c1c(=O)n(C)c(=O)n2C | 14.8%
